PubChem BioAssay
Results filed as inconclusive are left out. The source made the active and inactive calls.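 How the source made its calls, unless noted: active means inhibition above 54%, about 3 SD of non-fluorescent compounds; inactive means the rest.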

Tests used:
[1] = rapamycin-like changes in RPL19A-GFP expression – cell-based, S. cerevisiae, multiplex flow cytometry, primary screen (AID 1862; in the data active means percent of DMSO control GFP below about 86%;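 further: lower values mimic rapamycin by blocking the RPL19A rise seen in DMSO cells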); conditions: S. cerevisiae RPL19A-GFP strain, flow cytometry fluorescence, 3 h; at 10 µM; stronger effect = lower value
[2] = TOR pathway GLN3 branch reporter MEP2-GFP changes – S. cerevisiae, multiplex flow cytometry, primary screen (AID 1867;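 active means GFP response, as percent of the DMSO control, above the screen-wide mean plus 3 SD, about 139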;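 further: median GFP channel fluorescence of barcode-gated MEP2-GFP cells measured by flow cytometry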); conditions: S. cerevisiae MEP2-GFP strain, 3 h, at 10 µM, stronger effect = higher value, 100% means same as DMSO wells
[3] = TOR pathway RTG branch CIT2 reporter changes – S. cerevisiae, GFP fusion, multiplex flow cytometry, primary screen (AID 1870;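 active means percent response above a set limit, the screen-wide mean plus 3 SD, cut at about 130% in these data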;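 further: barcoded CIT2-GFP strain pooled with four other GFP strains with rapamycin as positive control; median GFP fluorescence per well over plate mean of DMSO wells so 100% = DMSO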); conditions: S. cerevisiae CIT2-GFP expression, 3 h, at 10 µM, stronger effect = higher value
[4] = TOR pathway LAP4-GFP level changes – S. cerevisiae, multiplex flow cytometry, primary screen (AID 1873;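 active means GFP signal, as percent of the solvent control, above the screen mean plus 3 SD, about 149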); conditions: S. cerevisiae LAP4-GFP expression, 3 h, at 10 µM, stronger effect = higher value
[5] = yeast AGP1-GFP level changes, GLN3 branch – cell-based, multiplex flow cytometry, S. cerevisiae, primary screen (AID 1887;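 active means GFP signal above the screen-wide mean plus 3 SD, that is over about 124.5% of the solvent control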;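 further: AGP1-GFP fusion strain of S. cerevisiae within a five-strain barcoded multiplex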); conditions: 3 h, at 10 µM, stronger effect = higher value
[6] = reduced mouse 2C T cell binding to pMHC/ICAM-1 vesicles – MLPCN validation set, flow cytometry, LFA-1/ICAM-1 modulator project, pilot screen (AID 2523;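 active means response below a set limit, under 55% cells CD8-positive and vesicle-bound, and CD8 cells' 90th-percentile brightness under 279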;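 on vesicle binding response: mean PE anti-B7-1 fluorescence of CD8+ cells relative to row control; 100% = QL9-loaded vesicles with DMSO vehicle in the same plate row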); conditions: 2C mouse CD8+ T cells, at 7 µM, stronger effect = lower value; double positive events: measured here: CD8+/vesicle+ event percentage
[7] = molecular target: Integrin beta-1 (Homo sapiens) + Integrin alpha-4 (Homo sapiens) (UniProt P13612+P05556); experiment: alpha4beta1 integrin LIBS antibody binding reduction – U937 cells, HUTS-21 mAb, flow cytometry, validation set, VLA-4 allosteric modulator project, pilot screen (AID 2674;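 active means inhibition above 50%, about 3 SD of the validation set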;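 further: antibody binding induced by the VLA-4 ligand LDV present at three times its Kd; 0% = LDV ligand with antibody and no compound and 100% = antibody without LDV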); conditions: HUTS-21 LIBS mAb binding, at 6.7 µM, stronger effect = higher value, binding induced by LDV ligand
Chain of Integrin beta-1 (Homo sapiens) + Integrin alpha-4 (Homo sapiens) (P05556 whole entry, looked up): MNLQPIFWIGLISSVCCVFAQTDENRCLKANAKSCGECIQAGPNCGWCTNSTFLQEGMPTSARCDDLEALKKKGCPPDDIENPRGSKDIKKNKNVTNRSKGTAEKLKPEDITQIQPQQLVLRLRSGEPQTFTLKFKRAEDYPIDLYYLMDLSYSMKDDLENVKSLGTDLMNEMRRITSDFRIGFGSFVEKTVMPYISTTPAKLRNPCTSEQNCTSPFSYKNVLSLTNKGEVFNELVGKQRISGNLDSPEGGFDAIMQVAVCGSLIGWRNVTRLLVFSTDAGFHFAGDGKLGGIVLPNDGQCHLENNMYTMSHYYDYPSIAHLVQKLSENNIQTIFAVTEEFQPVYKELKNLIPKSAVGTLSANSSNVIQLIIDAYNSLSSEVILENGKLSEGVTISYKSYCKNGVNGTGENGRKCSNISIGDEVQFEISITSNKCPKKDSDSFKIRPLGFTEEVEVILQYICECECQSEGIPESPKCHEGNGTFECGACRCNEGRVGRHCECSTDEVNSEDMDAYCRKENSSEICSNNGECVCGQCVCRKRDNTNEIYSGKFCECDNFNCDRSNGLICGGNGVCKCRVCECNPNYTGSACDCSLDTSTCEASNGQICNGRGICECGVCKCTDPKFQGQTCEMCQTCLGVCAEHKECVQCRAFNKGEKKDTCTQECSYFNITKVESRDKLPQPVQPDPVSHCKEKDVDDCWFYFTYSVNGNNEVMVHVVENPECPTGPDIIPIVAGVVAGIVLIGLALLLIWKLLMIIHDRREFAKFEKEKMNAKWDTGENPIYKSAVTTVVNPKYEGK
Chain of Integrin beta-1 (Homo sapiens) + Integrin alpha-4 (Homo sapiens) (P13612 whole entry, looked up): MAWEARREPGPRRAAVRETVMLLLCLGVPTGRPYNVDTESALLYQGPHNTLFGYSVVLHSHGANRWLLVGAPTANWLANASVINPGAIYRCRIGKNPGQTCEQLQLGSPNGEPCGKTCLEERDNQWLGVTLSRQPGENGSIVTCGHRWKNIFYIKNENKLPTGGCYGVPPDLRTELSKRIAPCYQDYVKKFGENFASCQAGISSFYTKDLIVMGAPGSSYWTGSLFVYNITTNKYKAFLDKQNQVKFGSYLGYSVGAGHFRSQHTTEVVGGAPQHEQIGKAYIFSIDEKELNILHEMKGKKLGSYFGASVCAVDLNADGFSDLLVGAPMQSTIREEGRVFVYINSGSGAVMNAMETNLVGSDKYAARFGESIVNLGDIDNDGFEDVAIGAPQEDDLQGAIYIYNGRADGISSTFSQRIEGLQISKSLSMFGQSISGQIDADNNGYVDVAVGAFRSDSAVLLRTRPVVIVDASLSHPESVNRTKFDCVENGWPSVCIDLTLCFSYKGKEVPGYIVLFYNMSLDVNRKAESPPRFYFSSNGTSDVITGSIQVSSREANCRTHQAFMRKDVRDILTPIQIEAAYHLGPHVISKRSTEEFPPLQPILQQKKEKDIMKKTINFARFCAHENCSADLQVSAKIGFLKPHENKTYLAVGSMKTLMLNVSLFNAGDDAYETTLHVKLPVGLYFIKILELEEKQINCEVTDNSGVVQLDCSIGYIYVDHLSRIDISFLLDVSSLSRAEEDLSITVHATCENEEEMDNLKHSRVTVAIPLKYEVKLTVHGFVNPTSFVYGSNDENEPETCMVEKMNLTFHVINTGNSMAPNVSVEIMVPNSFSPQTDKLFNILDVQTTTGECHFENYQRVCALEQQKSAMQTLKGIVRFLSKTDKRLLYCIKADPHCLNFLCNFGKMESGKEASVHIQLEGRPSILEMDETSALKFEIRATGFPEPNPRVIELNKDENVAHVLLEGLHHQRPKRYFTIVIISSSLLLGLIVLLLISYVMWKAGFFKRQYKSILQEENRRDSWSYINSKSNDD

[8] = calorie-restriction mimetic ROS inhibitors, yeast – validation compound set, pilot screen (AID 2706;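 active means superoxide response below 65% of plate, a cut near 3 SD across the whole screen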;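 further: yeast exposed to compound for one week at 30 degrees C before staining; 100% = mean of all compound wells on the same plate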); conditions: S. cerevisiae aging, superoxide DHE fluorescence; at 10 µM; stronger effect = lower value
[9] = molecular target: Beta-adrenergic receptor kinase 1 (Homo sapiens) (UniProt P25098); experiment: GRK2 binders displacing RNA aptamer, biochemical, validation, human GRK2, bead flow cytometry (AID 488806;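 active means aptamer binding inhibition above 30%, about 3 SD of noise from non-fluorescent compounds; inactive means inhibition at or below 30%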); conditions: bead-bound GRK2, FAM-aptamer displacement, at 10 µM, stronger effect = higher value
Chain of Beta-adrenergic receptor kinase 1 (Homo sapiens) (P25098 whole entry, looked up): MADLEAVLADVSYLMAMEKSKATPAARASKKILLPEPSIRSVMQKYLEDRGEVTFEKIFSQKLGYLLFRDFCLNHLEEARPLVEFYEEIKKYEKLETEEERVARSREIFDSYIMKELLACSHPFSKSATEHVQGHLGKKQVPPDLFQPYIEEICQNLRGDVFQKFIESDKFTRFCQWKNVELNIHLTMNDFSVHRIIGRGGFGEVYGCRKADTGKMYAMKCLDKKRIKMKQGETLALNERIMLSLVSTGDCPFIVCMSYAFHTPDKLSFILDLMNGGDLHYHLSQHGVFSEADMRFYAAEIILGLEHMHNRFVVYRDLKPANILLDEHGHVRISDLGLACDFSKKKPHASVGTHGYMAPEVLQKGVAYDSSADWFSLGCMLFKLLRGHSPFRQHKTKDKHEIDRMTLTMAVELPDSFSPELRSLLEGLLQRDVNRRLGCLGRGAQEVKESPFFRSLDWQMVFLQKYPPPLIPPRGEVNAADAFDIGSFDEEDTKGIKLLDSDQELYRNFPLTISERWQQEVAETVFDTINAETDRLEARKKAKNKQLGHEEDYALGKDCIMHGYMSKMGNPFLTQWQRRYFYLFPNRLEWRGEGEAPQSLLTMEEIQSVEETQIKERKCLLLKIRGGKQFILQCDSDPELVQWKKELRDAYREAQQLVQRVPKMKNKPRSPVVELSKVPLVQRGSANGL

[10] = molecular target: Beta-2 adrenergic receptor (Homo sapiens) (UniProt P07550); experiment: agonist-induced loss of surface beta2AR – cell-based, FAP fluorogen, flow cytometry, validation set, pilot screen (AID 504459;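 active means percent response above 42, roughly 3 SD of non-fluorescent test compounds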;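 further: agonist-driven loss of surface beta2AR via internalization measured by FAP dye flow cytometry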); conditions: Am2.2-beta2AR cells, at 10 µM, stronger effect = higher value
Chain of Beta-2 adrenergic receptor (Homo sapiens) (P07550 whole entry, looked up, the tested form may be a part): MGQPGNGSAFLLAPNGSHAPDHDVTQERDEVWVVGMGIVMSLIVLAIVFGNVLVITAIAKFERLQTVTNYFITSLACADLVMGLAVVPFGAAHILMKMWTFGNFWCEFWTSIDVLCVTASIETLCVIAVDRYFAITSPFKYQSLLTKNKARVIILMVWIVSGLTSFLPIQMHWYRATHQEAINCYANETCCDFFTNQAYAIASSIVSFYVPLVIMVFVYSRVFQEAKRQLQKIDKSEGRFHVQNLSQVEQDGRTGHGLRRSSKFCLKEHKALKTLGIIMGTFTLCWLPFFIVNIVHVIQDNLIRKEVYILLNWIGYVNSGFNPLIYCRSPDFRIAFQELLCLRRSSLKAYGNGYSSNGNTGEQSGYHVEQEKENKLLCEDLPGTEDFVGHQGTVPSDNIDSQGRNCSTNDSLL

[11] = molecular target: AP-2 complex subunit beta (Homo sapiens) (UniProt P63010); experiment: beta-arrestin/AP2 interaction blockers – biochemical, validation set, GST-AP2 beads, flow cytometry, pilot screen (AID 504541); conditions: FITC arrestin peptide, at 10 µM, stronger effect = higher value, AP2 beta2 appendage fragment, R879A mutant;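 further: AP2 carries R879A mutation and is captured from E. coli lysate; bead-bound FITC arrestin peptide fluorescence measuring arrestin peptide binding to AP2; 0% = DMSO wells and 100% = excess unlabeled arrestin peptide control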
Chain of AP-2 complex subunit beta (Homo sapiens) (P63010 whole entry, looked up, the tested form may be a part, one chain of several): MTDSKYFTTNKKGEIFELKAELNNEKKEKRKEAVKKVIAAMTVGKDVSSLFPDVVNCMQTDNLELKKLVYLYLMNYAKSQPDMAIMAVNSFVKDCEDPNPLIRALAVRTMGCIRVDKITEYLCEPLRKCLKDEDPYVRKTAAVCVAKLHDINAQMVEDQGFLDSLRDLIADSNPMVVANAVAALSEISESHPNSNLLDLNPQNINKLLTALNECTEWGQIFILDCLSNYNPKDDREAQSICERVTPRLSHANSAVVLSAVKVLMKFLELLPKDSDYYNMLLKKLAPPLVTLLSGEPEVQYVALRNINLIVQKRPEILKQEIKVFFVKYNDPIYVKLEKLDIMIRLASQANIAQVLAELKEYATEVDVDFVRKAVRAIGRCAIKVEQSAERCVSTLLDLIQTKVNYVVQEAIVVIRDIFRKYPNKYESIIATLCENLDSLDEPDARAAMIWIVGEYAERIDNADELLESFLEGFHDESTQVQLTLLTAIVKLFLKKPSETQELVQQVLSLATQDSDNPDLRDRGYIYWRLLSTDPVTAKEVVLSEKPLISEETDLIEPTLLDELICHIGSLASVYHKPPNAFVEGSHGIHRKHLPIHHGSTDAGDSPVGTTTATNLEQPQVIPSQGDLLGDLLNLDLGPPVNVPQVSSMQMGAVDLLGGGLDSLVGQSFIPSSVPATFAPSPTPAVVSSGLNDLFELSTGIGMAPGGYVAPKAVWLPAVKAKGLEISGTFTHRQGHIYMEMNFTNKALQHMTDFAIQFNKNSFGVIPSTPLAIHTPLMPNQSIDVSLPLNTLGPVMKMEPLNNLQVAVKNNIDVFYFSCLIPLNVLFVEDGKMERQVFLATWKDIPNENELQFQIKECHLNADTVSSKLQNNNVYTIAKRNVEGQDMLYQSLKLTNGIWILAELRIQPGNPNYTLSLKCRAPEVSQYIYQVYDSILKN

[12] = cytosolic pH regulators acting via V-ATPase – S. cerevisiae, pHLuorin, HTS validation (AID 504600; in the data active means response above about 15%;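 further: plate controls were DMSO for no effect and reference compound for full effect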); conditions: V-ATPase proton transport, at 10 µM, stronger effect = higher value
[13] = tested on: anti-desmoglein-3 scFv antibody binding to human DSG3; experiment: blockers of pathogenic pemphigus antibody–desmoglein-3 binding – biochemical, validation compound set, bead-based, flow cytometry, pilot screen (AID 588368;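 active means binding below the plate cutoff, the plate median minus 3 SD, with a reading above zero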;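 further: signal is the median channel fluorescence of bead-bound GFP antibody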); conditions: Protein G beads, DSG3-Fc, scFv-GFP binding, at 10 µM, stronger effect = lower value
[14] = Nile Red efflux blockade in pump-expressing yeast – validation compound set, multiplex, phenotypic, pilot screen (AID 588506;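 active means efflux inhibition above 0.42, the validation set average plus 4 SD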;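 further: Nile Red retained in cells so higher fluorescence means more efflux inhibition; 0 = negative control wells and 1 = enniatin B 25 µM full block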); conditions: S. cerevisiae pump-expressing triplex, Nile Red efflux flow cytometry; at 10 µM; stronger effect = higher value; the pumps come from Candida albicans
[15] = molecular target: ATP-binding cassette sub-family B member 6 (Homo sapiens) (UniProt Q9NP58); experiment: blockers of ABCB6-driven porphyrin uptake – K562-ABCB6 cells, flow cytometry, validation set, pilot screen (AID 588550;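 active means inhibition above the screen-wide mean plus 3 SD, about 51%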;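 further: 0% = DMSO wells and 100% = benzethonium chloride 70 µM positive control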); conditions: K562-ABCB6 porphyrin accumulation, 1 h, at 10 µM, stronger effect = higher value
Chain of ATP-binding cassette sub-family B member 6 (Homo sapiens) (Q9NP58 whole entry, looked up): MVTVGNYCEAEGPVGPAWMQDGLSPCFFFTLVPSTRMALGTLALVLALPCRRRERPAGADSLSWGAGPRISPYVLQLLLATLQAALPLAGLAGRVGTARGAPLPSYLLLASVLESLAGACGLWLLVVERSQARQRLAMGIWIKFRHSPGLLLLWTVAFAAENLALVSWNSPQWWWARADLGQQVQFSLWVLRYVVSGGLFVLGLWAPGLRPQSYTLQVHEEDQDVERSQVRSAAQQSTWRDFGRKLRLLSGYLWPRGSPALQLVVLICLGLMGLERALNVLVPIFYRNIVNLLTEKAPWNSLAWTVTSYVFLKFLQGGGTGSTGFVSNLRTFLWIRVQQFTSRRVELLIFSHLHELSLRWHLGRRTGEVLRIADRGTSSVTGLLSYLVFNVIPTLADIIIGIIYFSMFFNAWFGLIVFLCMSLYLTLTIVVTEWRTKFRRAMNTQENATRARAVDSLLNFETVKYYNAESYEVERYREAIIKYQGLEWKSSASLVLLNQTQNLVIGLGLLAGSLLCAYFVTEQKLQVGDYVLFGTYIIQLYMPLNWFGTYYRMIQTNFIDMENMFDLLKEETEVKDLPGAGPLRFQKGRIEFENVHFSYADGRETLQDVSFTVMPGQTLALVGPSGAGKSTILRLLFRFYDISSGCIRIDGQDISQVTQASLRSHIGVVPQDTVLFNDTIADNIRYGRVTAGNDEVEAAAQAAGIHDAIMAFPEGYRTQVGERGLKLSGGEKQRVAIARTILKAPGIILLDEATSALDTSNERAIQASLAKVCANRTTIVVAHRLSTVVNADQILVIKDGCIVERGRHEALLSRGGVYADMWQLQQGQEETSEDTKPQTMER

[16] = AML differentiation inducers, ER-HoxA9 marrow cells – cell-based, GFP/MAC1 double positive, flow cytometry, validation set, primary screen (AID 588685;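 active means differentiation response of at least 50%, scaled between solvent and reference control, from cells with both markers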;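 further: compound exposure lasts four days before antibody staining and flow analysis; 0% = DMSO wells and 100% = 5 µM fulvestrant positive control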); conditions: stronger effect = higher value, normalized: vehicle 0, fulvestrant 100

O=C(Cc1ccccc1)NNC(=O)Cc1ccccc1
63.3%: double positive events [6]
inactive: percent of DMSO control GFP [1] 101% | GFP response vs DMSO [2] 108% | percent response of DMSO control [3] 102% | GFP response vs DMSO [4] 94% | GFP response, % of DMSO [5] 98.9% | vesicle binding response [6] 224% | inhibition [7] -5.64% | superoxide response (% of plate) [8] 113% | aptamer binding inhibition [9] -1% | response [10] -7.57% | inhibition [11] 53.7% | response [12] -12.3% | binding (% of control) [13] 91.9% | efflux inhibition (fraction of control) [14] 0.27 | inhibition [15] 2% | differentiation response [16] 24.7%

NS(=O)(=O)c1cc2c(cc1Cl)NC(C(Cl)Cl)NS2(=O)=O (stereo not drawn)
inactive: percent of DMSO control GFP [1] 100% | GFP response vs DMSO [2] 101% | percent response of DMSO control [3] 102% | GFP response vs DMSO [4] 108% | GFP response, % of DMSO [5] 112% | vesicle binding response [6] 132% | inhibition [7] 2.29% | superoxide response (% of plate) [8] 92.7% | aptamer binding inhibition [9] 4% | response [10] 23.7% | inhibition [11] -6.64% | response [12] 2.72% | binding (% of control) [13] 104% | efflux inhibition (fraction of control) [14] 0.21 | inhibition [15] 4% | differentiation response [16] -9.91%
63%: double positive events [6]

CCOCC(=O)Nc1nc2ccccc2s1
inactive: percent of DMSO control GFP [1] 92.4% | GFP response vs DMSO [2] 125% | percent response of DMSO control [3] 101% | GFP response vs DMSO [4] 80.9% | GFP response, % of DMSO [5] 94.2% | vesicle binding response [6] 149% | inhibition [7] 2.58% | superoxide response (% of plate) [8] 95.4% | aptamer binding inhibition [9] 6% | response [10] -8.15% | inhibition [11] -1.47% | response [12] 3.42% | binding (% of control) [13] 105% | efflux inhibition (fraction of control) [14] 0.23 | inhibition [15] 12% | differentiation response [16] -0.82%
65.7%: double positive events [6]

CC(=O)[C@H]1CC[C@H]2[C@@H]3C[C@H](C)C4=CC(=O)CC[C@]4(C)[C@H]3[C@@H](O)C[C@]12C
inactive: percent of DMSO control GFP [1] 95.9% | GFP response vs DMSO [2] 116% | percent response of DMSO control [3] 102% | GFP response vs DMSO [4] 86.9% | GFP response, % of DMSO [5] 92.6% | vesicle binding response [6] 151% | inhibition [7] 2.58% | superoxide response (% of plate) [8] 95.6% | aptamer binding inhibition [9] 8% | response [10] -10% | inhibition [11] -0.56% | response [12] 2.7% | binding (% of control) [13] 108% | efflux inhibition (fraction of control) [14] 0.09 | inhibition [15] 9% | differentiation response [16] -2.46%
63.6%: double positive events [6]

CC(C)(Oc1ccc(CCNC(=O)c2ccc(Cl)cc2)cc1)C(=O)O
inactive: percent of DMSO control GFP [1] 106% | GFP response vs DMSO [2] 107% | percent response of DMSO control [3] 96.6% | GFP response vs DMSO [4] 101% | GFP response, % of DMSO [5] 103% | vesicle binding response [6] 137% | inhibition [7] -8.75% | superoxide response (% of plate) [8] 110% | aptamer binding inhibition [9] 3% | response [10] -3.83% | inhibition [11] 23.2% | response [12] -4.97% | binding (% of control) [13] 93.5% | efflux inhibition (fraction of control) [14] 0.08 | inhibition [15] 19% | differentiation response [16] 8.06%
65.7%: double positive events [6]

COc1cccc2cc(-c3ccccc3)c(=O)oc12
active: response [12] 34.3%
61.4%: double positive events [6]
inactive: percent of DMSO control GFP [1] 105% | GFP response vs DMSO [2] 106% | percent response of DMSO control [3] 101% | GFP response vs DMSO [4] 140% | GFP response, % of DMSO [5] 106% | vesicle binding response [6] 134% | inhibition [7] -1.97% | superoxide response (% of plate) [8] 88.6% | aptamer binding inhibition [9] 3% | response [10] -27.6% | inhibition [11] 10.1% | binding (% of control) [13] 102% | efflux inhibition (fraction of control) [14] 0.29 | inhibition [15] 2% | differentiation response [16] -1.05%

CC(=O)OCC(=O)[C@@]1(O)[C@H](C)C[C@H]2[C@@H]3CCC4=CC(=O)C=C[C@]4(C)[C@@]3(F)[C@@H](O)C[C@@]21C
inactive: percent of DMSO control GFP [1] 97.2% | GFP response vs DMSO [2] 119% | percent response of DMSO control [3] 107% | GFP response vs DMSO [4] 80.9% | GFP response, % of DMSO [5] 91.7% | vesicle binding response [6] 192% | inhibition [7] 12.3% | superoxide response (% of plate) [8] 108% | aptamer binding inhibition [9] -2% | response [10] -2.19% | inhibition [11] -11.7% | response [12] 2.51% | binding (% of control) [13] 99.4% | efflux inhibition (fraction of control) [14] -0.35 | inhibition [15] 9% | differentiation response [16] -3.28%
59.3%: double positive events [6]

COc1ccc2oc(C)c(C(N)=O)c2c1
inactive: percent of DMSO control GFP [1] 99.5% | GFP response vs DMSO [2] 109% | percent response of DMSO control [3] 91% | GFP response vs DMSO [4] 118% | GFP response, % of DMSO [5] 102% | vesicle binding response [6] 132% | inhibition [7] 6.4% | superoxide response (% of plate) [8] 96% | aptamer binding inhibition [9] 4% | response [10] -0.3% | inhibition [11] 7.21% | response [12] -6.34% | binding (% of control) [13] 100% | efflux inhibition (fraction of control) [14] -0.21 | inhibition [15] -9% | differentiation response [16] -8.8%
61.6%: double positive events [6]

CC1=C(C)C(=O)C(CCCCC#CCCCC#CCO)=C(C)C1=O
62.8%: double positive events [6]
inactive: percent of DMSO control GFP [1] 99.3% | GFP response vs DMSO [2] 99.6% | percent response of DMSO control [3] 99.6% | GFP response vs DMSO [4] 108% | GFP response, % of DMSO [5] 107% | vesicle binding response [6] 137% | inhibition [7] 20.2% | superoxide response (% of plate) [8] 77.4% | aptamer binding inhibition [9] 4% | response [10] -12.4% | inhibition [11] -0.87% | response [12] 1.96% | binding (% of control) [13] 103% | efflux inhibition (fraction of control) [14] -0.13 | inhibition [15] -1% | differentiation response [16] 5.85%
